Results filed as inconclusive are left out. The source made the active and inactive calls. Unless noted, the call rests on the fitted dose curve; in most records, active means well fitted curve in the direction sought with a large enough effect in the repeat runs; inconclusive means weak or mixed curves; inactive means no such curve, though single readings can be large; an effect the other way counts as inactive or inconclusive.
Assays:
[1] = qHTS assay for small molecule agonists of the p53 signaling pathway (AID 651631; calls by dose curve; further: nearly all actives have a fitted effect of over 15% in size)
In short: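 Readout was fluorescence from the LiveBLAzer FRET substrate, applied for 2 h at room temperature after 16 h compound exposure at 37 °C. Cells were the p53RE-bla HCT-116 line, with beta-lactamase driven by p53 response elements.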

[2] = qHTS assay for small molecules that induce genotoxicity in human embryonic kidney cells expressing luciferase-tagged ATAD5 (AID 651632); further: nearly all actives have a fitted effect of over 15% in size
In short: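 ATAD5-luc HEK293T, 2,000 cells/well; cpd or DMSO pin-transferred; 16 hr, 37C/5% CO2; Amplite 30 min RT; luminescence.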

[3] = qHTS assay for small molecule agonists of the p53 signaling pathway - cell viability (AID 651633; calls by dose curve; further: series mostly up to about 83 µM; nearly all actives have a fitted effect of over 30% in size)
In short: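 p53RE-bla cells were treated with compound for 16 hours at 37 C. Cytotoxicity was then measured as CellTiter-Glo luminescence after 30 min at room temperature.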

[4] = qHTS assay for small molecules that induce genotoxicity in human embryonic kidney cells expressing luciferase-tagged ATAD5 - cell viability (AID 651634; calls by dose curve; further: nearly all actives have a fitted effect of over 25% in size)
In short: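 Fluorescence from CellTiter-Fluor, reporting protease activity within live cells, served as the viability read-out. HEK293T cells carrying luciferase-tagged ATAD5 had been treated with compound for 15.5 hr at 37C.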

[5] = qHTS assay for small molecule disruptors of the mitochondrial membrane potential - cell viability (AID 720634; calls by dose curve;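 further: human HepG2 liver cancer cells; series mostly up to about 83 µM; nearly all actives have a fitted effect of over 20% in size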)
In short: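 Cells: HepG2, 2,000/well, attached overnight. Compound 1 hr, 37 C/5% CO2. +m-MPI dye, +CellTiter-Glo 30 min RT. Readout: luminescence (ATP).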

[6] = qHTS assay for small molecule disruptors of the mitochondrial membrane potential (AID 720635)
In short: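 HepG2 cells exposed to compound 1 hr at 37C, then Mito-MPS dye 30 min. Ratio read of aggregate (540/590 nm) versus monomer (490/535 nm) fluorescence.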

[7] = qHTS assay to test for compound auto fluorescence at 535 nm (green) in HepG2 cells (AID 720675)
[8] = qHTS assay to test for compound auto fluorescence at 590 nm (red) in HEK293 cells (AID 720679)
In short: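 Plates of HEK293 cells (10% dialyzed FBS) are treated with 23 nL compound or DMSO vehicle after a 4-5 hr attachment period, incubated overnight at 37C, and read for red fluorescence at 540/590nm.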

[9] = qHTS assay to test for compound auto fluorescence at 535 nm (green) in HEK293 cells (AID 720680)
[10] = qHTS assay to test for compound auto fluorescence at 460 nm (blue) in HEK293 cell free culture (AID 720681)
In short: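 Compounds were added to cell-free DMEM with 10% FBS and fluorescence read directly. The blue channel used 405 nm excitation and 460 nm emission, with triamterene as the reference fluorophore.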

[11] = qHTS assay to test for compound auto fluorescence at 535 nm (green) in HEK293 cell free culture (AID 720682)
In short: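 Compounds were pin-transferred into cell-free DMEM with 10% FBS, and green fluorescence was read at excitation 485 nm and emission 535 nm. Intensities were expressed as fluorescein-equivalent values.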

[12] = qHTS assay to test for compound auto fluorescence at 590 nm (red) in HEK293 cell free culture (AID 720683)
In short: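 Cell-free wells of DMEM with 10% FBS received compound, and intrinsic fluorescence was read at excitation/emission 540/590 nm. Values expressed as equivalence to Rose Bengal sodium.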

[13] = qHTS assay to test for compound auto fluorescence at 590 nm (red) in HepG2 cell free culture (AID 720684)
In short: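 Compounds are added to culture medium (MEM, 10% FBS) lacking cells, then fluorescence is read at excitation 540 nm, emission 590 nm, with Rose Bengal sodium as the equivalency standard.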

[14] = qHTS assay to test for compound auto fluorescence at 460 nm (blue) in HepG2 cell free culture (AID 720685)
In short: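 Compound (23 nL) or DMSO pinned into cell-free MEM with 10% FBS; blue fluorescence read at 405/460 nm excitation/emission, expressed as auto-fluorescence equivalency to triamterene.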

[15] = qHTS assay to test for compound auto fluorescence at 535 nm (green) in HepG2 cell free culture (AID 720686)
[16] = qHTS assay to test for compound auto fluorescence at 460 nm (blue) in HepG2 cells (AID 720687)
In short: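 HepG2 cells in MEM with 10% FBS, attached overnight at 37 C, were exposed to compound or DMSO for 1 hr at 37 C, 5% CO2. Blue fluorescence was read at 405/460 nm, with triamterene as reference fluorophore.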

[17] = biological target: Glucocorticoid receptor (Homo sapiens) (UniProt P04150); experiment: qHTS assay to identify small molecule agonists of the glucocorticoid receptor (GR) signaling pathway (AID 720691; active means well fitted activation curve with a large enough effect in the signal ratio in the repeat runs, not every such curve was filed as active; the % refers to the signal ratio)
Glucocorticoid receptor (Homo sapiens), sequence (P04150 whole entry, looked up): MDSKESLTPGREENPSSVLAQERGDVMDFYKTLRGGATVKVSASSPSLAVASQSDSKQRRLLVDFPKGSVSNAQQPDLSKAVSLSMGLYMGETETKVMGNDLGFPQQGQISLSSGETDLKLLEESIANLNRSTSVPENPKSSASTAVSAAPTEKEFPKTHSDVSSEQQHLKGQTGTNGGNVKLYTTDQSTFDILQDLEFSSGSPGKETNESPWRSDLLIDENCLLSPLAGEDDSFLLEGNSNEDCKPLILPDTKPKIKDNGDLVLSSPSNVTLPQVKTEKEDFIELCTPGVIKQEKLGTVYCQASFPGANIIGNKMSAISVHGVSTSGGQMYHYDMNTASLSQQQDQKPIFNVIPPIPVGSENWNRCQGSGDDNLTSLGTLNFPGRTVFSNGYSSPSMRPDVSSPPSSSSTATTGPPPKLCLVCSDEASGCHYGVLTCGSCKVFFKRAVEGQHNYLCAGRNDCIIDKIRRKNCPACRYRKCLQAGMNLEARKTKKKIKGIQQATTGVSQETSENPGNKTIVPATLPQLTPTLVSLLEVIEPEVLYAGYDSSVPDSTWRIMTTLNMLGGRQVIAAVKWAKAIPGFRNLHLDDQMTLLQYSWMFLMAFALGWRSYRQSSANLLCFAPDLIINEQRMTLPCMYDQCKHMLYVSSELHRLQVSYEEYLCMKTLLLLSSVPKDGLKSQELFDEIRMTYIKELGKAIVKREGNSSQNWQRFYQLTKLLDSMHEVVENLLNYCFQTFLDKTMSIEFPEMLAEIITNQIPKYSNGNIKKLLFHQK
In short: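 Fluorescence intensity from LiveBLAzer B/G FRET substrate (2 h, room temperature) reports beta-lactamase expression driven by the glucocorticoid response element in GR-bla HeLa cells after 18 h compound exposure at 37 C.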

[18] = biological target: Glucocorticoid receptor (Homo sapiens) (UniProt P04150); experiment: qHTS assay to identify small molecule antagonists of the glucocorticoid receptor (GR) signaling pathway (AID 720692; active means well fitted inhibition curve with a large enough effect in the signal ratio in the repeat runs, not every such curve was filed as active; the % refers to the signal ratio)
In short: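 HeLa GR-bla cells; cmpd + dex 5 nM final, 18 h 37 C; LiveBLAzer B/G FRET substrate 2 h RT; fluorescence intensity read. Antagonist mode, qHTS.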

[19] = qHTS assay to test for compound auto fluorescence at 590 nm (red) in HepG2 cells (AID 720674)
In short: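 HepG2 cells, 2,000 per well in MEM with 10% FBS, attached overnight at 37 C, then got 23 nL compound or DMSO. After 1 hr at 37 C, 5% CO2, red fluorescence was read at 540/590 nm against Rose Bengal sodium as reference.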

[20] = qHTS assay to test for compound auto fluorescence at 460 nm (blue) in HEK293 cells (AID 720678)
In short: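 After cell attachment (4-5 hr, 37C), compounds were pinned onto HEK293 monolayers in 10% dialyzed FBS medium. The blue channel (405/460 nm) was read following overnight culture. Equivalency was calculated against triamterene.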
On the % scale 0 is the no-effect control and ±100 the full control effect.

CC(=O)/C(C)=C/C1C(C)=CCCC1(C)C (centres undefined)
inactive: Potency [1] | Potency [2] | Potency [3] | Potency [4] | Potency [5] | Potency [6] | outcome [7] | outcome [8] | outcome [9] | Potency [10] | outcome [11] | outcome [12] | outcome [13] | Potency [14] | outcome [15] | Potency [16] | Potency [17] | Potency [18]

NCc1ccccc1
inactive: Potency [1] | Potency [2] | Potency [3] | Potency [4] | Potency [5] | Potency [6] | outcome [19] | outcome [7] | Potency [20] | Potency [10] | outcome [11] | outcome [12] | Potency [14] | outcome [15] | Potency [16] | Potency [17] | Potency [18]

CC(C)(C)C1CCCCC1O (centres undefined)
inactive: Potency [1] | Potency [2] | Potency [3] | Potency [4] | Potency [5] | Potency [6] | outcome [7] | Potency [20] | outcome [8] | outcome [9] | outcome [11] | outcome [12] | outcome [13] | Potency [14] | outcome [15] | Potency [16] | Potency [17] | Potency [18]

CC(C)=CCCC(C)CC=O (centres undefined)
inactive: Potency [1] | Potency [2] | Potency [3] | Potency [4] | Potency [5] | outcome [19] | outcome [7] | Potency [20] | outcome [8] | outcome [9] | Potency [10] | outcome [11] | outcome [12] | outcome [13] | Potency [14] | outcome [15] | Potency [16] | Potency [17] | Potency [18]

CCN(CCO)CCCC(C)Nc1ccnc2cc(Cl)ccc12 (centres undefined)
inactive: Potency [1] | Potency [2] | Potency [3] | Potency [4] | Potency [5] | Potency [6] | outcome [19] | outcome [7] | outcome [8] | outcome [9] | Potency [10] | outcome [11] | outcome [12] | outcome [13] | Potency [14] | outcome [15] | Potency [16] | Potency [17]

C[Si](C)O[Si](C)(C)O[Si](C)(C)O[Si](C)C
inactive: Potency [1] | Potency [2] | Potency [3] | Potency [4] | Potency [5] | outcome [19] | outcome [7] | outcome [8] | outcome [9] | Potency [10] | outcome [11] | outcome [12] | outcome [13] | Potency [14] | outcome [15] | Potency [16] | Potency [17] | Potency [18]

Cc1ncsc1CCO
inactive: Potency [1] | Potency [2] | Potency [3] | Potency [4] | Potency [5] | outcome [19] | outcome [7] | Potency [20] | outcome [8] | outcome [9] | outcome [11] | outcome [12] | Potency [14] | outcome [15] | Potency [16]

O=C(C(=O)c1ccc(Br)cc1)c1ccc(Br)cc1
inactive: Potency [1] | Potency [2] | Potency [3] | Potency [4] | Potency [5] | fluorescence, relative to Rose Bengal [19] -0.609% [at 18.6 µM] | fluorescence, % of fluorescein control [7] 0.0081% [at 18.6 µM] | fluorescence, % of triamterene [20] 0.126% [at 18.6 µM] | fluorescence, % of fluorescent control [8] 0.203% [at 18.6 µM] | fluorescence, % of fluorescent control [10] -0.0047% [at 18.6 µM] | fluorescence, % of fluorescent control [12] -0.0329% [at 18.6 µM] | fluorescence, % of Rose Bengal [13] -0.0316% [at 18.6 µM] | fluorescence, % of fluorescent control [14] -0.0311% [at 18.6 µM] | fluorescence, % of fluorescein control [15] -0.0449% [at 18.6 µM] | fluorescence, % of fluorescent control [16] 0.0185% [at 18.6 µM] | Potency [17] | Potency [18]

O=C(O)COC(=O)Cc1ccccc1Nc1c(Cl)cccc1Cl
inactive: Potency [1] | Potency [2] | Potency [3] | Potency [4] | Potency [5] | fluorescence, relative to Rose Bengal [19] 0.242% [at 18.6 µM] | fluorescence, % of fluorescein control [7] -0.151% [at 18.6 µM] | fluorescence, % of triamterene [20] 0.0454% [at 18.6 µM] | fluorescence, % of fluorescent control [8] -0.0045% [at 18.6 µM] | fluorescence, % of fluorescent control [10] 0.0686% [at 18.6 µM] | fluorescence, % of fluorescent control [12] -0.172% [at 18.6 µM] | fluorescence, % of fluorescent control [14] 0.0872% [at 18.6 µM] | fluorescence, % of fluorescein control [15] 0.0255% [at 18.6 µM] | fluorescence, % of fluorescent control [16] 0.0219% [at 18.6 µM]

CC1CCc2cc(F)cc3c(=O)c(C(=O)O)cn1c23 (centres undefined)
inactive: Potency [1] | Potency [2] | Potency [3] | Potency [4] | Potency [5] | outcome [7] | Potency [20] | outcome [8] | outcome [9] | Potency [10] | outcome [11] | outcome [12] | outcome [13] | Potency [14] | outcome [15] | Potency [16] | Potency [17]

CCCCOc1cc(C(=O)OCCN(CC)CC)ccc1N
inactive: Potency [1] | Potency [2] | Potency [3] | Potency [4] | Potency [5] | fluorescence, relative to Rose Bengal [19] -0.373% [at 18.6 µM] | fluorescence, % of fluorescein control [7] -0.0083% [at 18.6 µM] | fluorescence, % of fluorescent control [8] 0.112% [at 18.6 µM] | fluorescence, % of fluorescein [9] 0.0482% [at 18.6 µM] | fluorescence, % of fluorescent control [10] -0.116% [at 18.6 µM] | activity change [11] -0.0782% [at 18.6 µM] | fluorescence, % of fluorescent control [12] -0.0563% [at 18.6 µM] | fluorescence, % of Rose Bengal [13] 0.59% [at 18.6 µM] | fluorescence, % of fluorescent control [14] 0.0523% [at 18.6 µM] | fluorescence, % of fluorescein control [15] 0.0068% [at 18.6 µM] | fluorescence, % of fluorescent control [16] -0.135% [at 18.6 µM] | Potency [17] | Potency [18]

Cl/C(=C\n1cncn1)c1ccc(Cl)cc1Cl
inactive: Potency [1] | Potency [2] | Potency [3] | Potency [4] | Potency [5] | outcome [19] | outcome [7] | Potency [20] | outcome [8] | Potency [10] | outcome [11] | outcome [12] | outcome [13] | Potency [14] | outcome [15] | Potency [16]

CC(=O)Nc1ccc(/C=N/NC(N)=S)cc1
inactive: Potency [1] | Potency [2] | Potency [3] | Potency [4] | Potency [5] | outcome [19] | outcome [7] | Potency [20] | outcome [8] | outcome [9] | Potency [10] | outcome [11] | outcome [12] | Potency [14] | outcome [15] | Potency [16]

Oc1ccc(O)c2c(O)cccc12
inactive: Potency [1] | Potency [2] | Potency [3] | Potency [4] | Potency [5] | outcome [19] | outcome [7] | Potency [20] | outcome [8] | Potency [10] | outcome [11] | outcome [12] | outcome [13] | Potency [14] | outcome [15] | Potency [16] | Potency [17]

CC(C)(C)C(=O)OCOP(=O)(COCCn1cnc2c(N)ncnc21)OCOC(=O)C(C)(C)C
inactive: Potency [1] | Potency [2] | Potency [3] | Potency [4] | Potency [5] | outcome [19] | outcome [7] | outcome [8] | outcome [9] | Potency [10] | outcome [12] | outcome [13] | Potency [14] | outcome [15] | Potency [17] | Potency [18]
